From PubChem
B2AR arrestin = qHTS assay of beta-arrestin-biased ligands of beta2-adrenergic receptor; Beta-2 adrenergic receptor (Homo sapiens), P07550; beta-arrestin recruitment to beta2AR, cell-based reporter; Potency, µM (titrated, usually from 46.1 µM), without a hit: at the highest dose activation, most hits filed as activators; 330,000 tested, 0.02% active;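 note: potency is the fitted concentration of half-maximal effect; 0% = DMSO controls and full agonism = EC100 isoproterenol or metaproterenol; nearly all actives have a fitted effect of over 65% in size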
ELG1 DNA repair = qHTS screen for small molecules that inhibit ELG1-dependent DNA repair in human embryonic kidney (HEK293T) cells expressing luciferase-tagged ELG1; Potency, µM (top dose mostly 46.1 µM), inactives show at the top dose activity change, negative = inhibition, hits mostly inhibitors; 330,000 tested, 2.3% active; HEK293T ELG1-luciferase reporter, luminescence, 16 h; DNA damage induced by 5-fluorouridine; AID 504467, 2011; note: potency is the fitted concentration of half-maximal effect; nearly all actives have a fitted effect of over 55% in size
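Reporter activity after DNA damage by 5-fluorouridine is monitored. Compound-treated cells incubate 16 hr at 37 °C, then ONE-Glo is added for 30 min before luminescence reading.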
Gal4-VP16 FLuc = VP16 counterscreen qHTS for inhibitors of ROR gamma transcriptional activity | AID 2546, 2010 | Drosophila S2 Gal4-VP16 UAS-luciferase, luminescence, 20 h | Potency, µM (series often up to 53.6 µM), inactives show at the highest dose activity, negative = inhibition, most hits filed as inhibitors | 310,000 tested, 3.5% active;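 note: Gal4-VP16 expression switched on by copper sulfate through the metallothionein promoter; potency is the fitted concentration of half-maximal effect; nearly all actives have a fitted effect of over 50% in size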
TSHR antagonist = Antagonists of the Thyroid Stimulating Hormone Receptor: HTS campaign; TSHR-expressing cells, TSH-stimulated cAMP HTRF, 2 h; stronger effect = lower value; activity change, negative = inhibition, % at 11.5 µM; 330,000 tested, 0.2% active;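 active = activity change below a set negative limit, meaning inhibition stronger than a set level, cut at about -70% in these data; inconclusive = activity change between two set negative limits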
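TSHR-expressing cells were treated with compounds, then stimulated with TSH at EC80 (4nM final) for 2 hours at 37 deg C. Cellular cAMP was measured by HTRF competition between lysate cAMP and cAMP-d2 for a cryptate-labelled anti-cAMP antibody.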
RORgamma inh = qHTS for inhibitors of ROR gamma transcriptional activity. 310,000 tested, 5.4% active. Potency, µM (top dose mostly 53.6 µM), without a hit: at the top dose activity change, negative = inhibition, hits mostly inhibitors. Drosophila S2 Gal4-RORgamma UAS-luciferase reporter, 20 h. Nuclear receptor ROR-gamma (Mus musculus), P51450; note: potency is the fitted concentration of half-maximal effect; nearly all actives have a fitted effect of over 60% in size
Target sequence (P51450 whole entry, looked up, the tested form may be a part): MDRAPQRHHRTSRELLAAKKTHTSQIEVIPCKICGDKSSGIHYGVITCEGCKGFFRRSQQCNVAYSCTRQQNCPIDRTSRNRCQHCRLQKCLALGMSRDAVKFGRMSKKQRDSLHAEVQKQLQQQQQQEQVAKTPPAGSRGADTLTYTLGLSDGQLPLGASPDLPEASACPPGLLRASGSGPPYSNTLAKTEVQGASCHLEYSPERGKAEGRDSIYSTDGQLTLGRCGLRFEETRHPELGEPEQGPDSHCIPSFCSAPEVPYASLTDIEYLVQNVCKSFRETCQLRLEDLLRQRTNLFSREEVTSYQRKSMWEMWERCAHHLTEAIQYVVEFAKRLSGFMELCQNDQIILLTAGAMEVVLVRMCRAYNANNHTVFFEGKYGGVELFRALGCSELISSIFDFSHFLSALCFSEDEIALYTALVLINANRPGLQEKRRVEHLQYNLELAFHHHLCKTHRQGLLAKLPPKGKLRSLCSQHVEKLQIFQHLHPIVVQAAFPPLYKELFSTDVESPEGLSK
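Schneider cells (Drosophila), stable Gal4 DBD–ROR gamma + UAS-luc; 1 hr cmpd preincubation; Cu2+ induction 700 uM final; 20 hr ambient; luminescence.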
Numbers without * were called inactive; ? = inconclusive; . = no result shown; [ ] = dose if it differs, or a comment. The list is not random: actives were taken first. Their share in the collection is about 7.5%. Unless noted, calls come from the whole dose curve; as a rule, active = well fitted curve in the direction sought with a large enough effect; inconclusive = small, poorly fitted or top-dose-only effect, or another doubt; inactive = no such curve, though single readings can be large; an effect the other way counts as inactive or inconclusive. Unless noted, % is set by controls: 0 for no effect and ±100 for the full control effect.

SMILES | B2AR arrestin | ELG1 DNA repair | Gal4-VP16 FLuc | TSHR antagonist | RORgamma inh
CCCn1c(=O)[nH]c2nc(-c3ccc(S(=O)(=O)O)cc3)[nH]c2c1=O | . | . | -6.8% | . | 0.7%
CCCCc1ccc(NC(=S)NCCc2ccc(F)cc2)cc1 | 3.0% | -3.6% | 5.62µM* | -5.5 | 2.24µM*
C/C=C/OC(=O)NC(c1cccc(C)c1)[C@@]1(C(=O)OCC)CCCC1=O (stereo not given in full) | . | . | -4.4%[10 µM] | . | 0.5%[10 µM]
COc1ccccc1NC(=O)C(=O)N1N=C(C(C)C)CC1(O)C(F)(F)F (stereo not given) | -0.5% | 0.1% | ? | -19.0 | 10µM*
COc1cccc(/C=N/NC(=O)CNC(=O)COc2ccccc2)c1O | 3.5% | ? | 1µM* | -8.7 | 0.282µM*
CNc1cc(CSC)nc(SCc2ccc(Cl)cc2Cl)n1 | -0.1% | -3.5% | -10.0% | 21.2 | 17.6%
Cc1cccc2c1NC(=O)/C2=C\C(=O)c1cccs1 | 0.1% | 20.2% | ? | -13.0 | 7.08µM*
Cc1ccc(-c2csc3ncnc(SCc4ccc(C(=O)O)cc4)c23)cc1 | -0.7% | -3.5% | 4.47µM* | -19.6 | 2.82µM*
CNC(=O)c1[nH]cnc1C(=O)Nc1ccc(F)cc1 | -0.4% | 26.8% | ? | -5.4 | 12.6µM*
Cc1cc(NC(=S)NC(=O)/C=C/c2ccc(S(=O)(=O)N3CCOCC3)cc2)ccc1Br | -0.1% | -9.1% | -6.4% | -9.4 | 7.08µM*
Cc1cc(/C=N/NC(=O)c2cccc([N+](=O)[O-])c2)c(C)n1-c1ccc(Cl)cc1Cl | 0.2% | ? | 6.31µM* | 4.4 | 1.78µM*
Cc1ccccc1OCC(=O)Nc1cc(S(=O)(=O)N2CCOCC2)ccc1N1CCCC1 | 0.0% | ? | . | 1.1 | .
CCCCn1c(-c2ccc([N+](=O)[O-])cc2)n[nH]c1=S | -0.5% | 5.9% | 8.91µM* | -1.1 | 2.24µM*
CC(=O)O[C@]1(C)CC[C@]23CC1C(C)(C)C2CC[C@@H]3C (stereo not given in full) | . | . | -1.1% | . | -4.9%
O=C(c1ccco1)N1CCN(c2ncnc3c2[nH]c2ccc(Br)cc23)CC1 | -0.1% | 23.1µM* | ? | -16.4 | -4.9%
Cc1cc(/C=N/NC(=O)c2ccccc2F)c(C)n1-c1ccccc1 | 0.4% | ? | ? | -5.2 | 12.6µM*
CC(=O)O[C@@H]1CC2C(C)(C)C(=O)C=C[C@]2(C)C2CC[C@]3(C)C(=CC[C@H]3C3CO[C@@H](C(C)(C)O)[C@H](O)C3)[C@@]21C (stereo not given in full) | . | . | 1.6% | . | 14.0%
O=C(/C=C/c1ccc(O)c(O)c1)c1ccc(O[C@@H]2O[C@H](CO)[C@@H](O)[C@H](O)[C@H]2O)c(O)c1O | . | . | -14.8% | . | 1.3%
NNC(=O)c1cccn(Cc2ccc(Cl)cc2Cl)c1=O | 0.4% | ? | 6.9% | -5.8 | -14.1%
COc1ccc2c(c1)C(=O)[C@H](OC(=O)NCCc1ccc(OC)c(OC)c1)[C@@H](c1ccc(OC)c(Br)c1)O2 | . | . | -2.4% | . | 21.6%
COc1ccc(CC(=O)NC(C)(C)CC(C)=O)cc1OC | -0.6% | 6.3% | 2.8% | 6.0 | 4.0%
COCCn1c(=O)[nH]c(=O)c2c1nc(-c1ccc(-c3ccc(Cl)cc3[N+](=O)[O-])o1)n2Cc1ccccc1 | -0.3% | 13µM* | ? | -3.2 | ?
COc1ccc(-c2cccc(-c3cc(=O)oc4cc(OC)cc(OC)c34)c2)cc1 | -0.2% | ? | . | 1.7 | .
O=C(NN1C(=O)c2cc(Br)ccc2NC1c1ccccc1Cl)c1ccncc1 (stereo not given) | -0.8% | -6.1% | -19.4% | 13.1 | ?
O=C(Nc1ncccc1O)c1ccc(Oc2ccccc2)cc1 | 3.3% | ? | 14.1µM* | 16.2 | ?
SMILES | B2AR arrestin | ELG1 DNA repair | Gal4-VP16 FLuc | TSHR antagonist | RORgamma inh
COc1ccc(-c2nnc(Nc3nc4c(OC)cccc4s3)o2)cc1 | -0.2% | -11.6% | 12.6µM* | 0.9 | 11.2µM*
COC(=O)c1ccccc1NC(=S)NC(=O)c1ccc2c(c1)OCO2 | -0.9% | 19.6% | ? | 15.3 | 4.2%
COc1ccc(-c2cc3nc(C)cc(-c4ccc(OC)cc4)n3n2)cc1 | 0.5% | 0.7% | 1.4% | 9.9 | 7.9%
CNC(=S)N/N=C/c1cc(C)n(-c2ccc(Cl)c(Cl)c2)c1C | ? | ? | 4.47µM* | 10.6 | 0.794µM*
COc1ccc(CNC(=S)Nc2ccc(-c3ccccc3)cc2)cc1 | 0.8% | ? | 7.08µM* | 10.5 | ?
O=C(NC(=S)Nc1cccnc1)c1cccs1 | -0.3% | ? | -7.1% | 0.4 | 10µM*
O=C(Nc1ccc(N2CCOCC2)cc1)Nc1ccc2nc(-c3ccco3)c(-c3ccco3)nc2c1 | -0.9% | 6.51µM* | ? | 37.8 | ?
O=C(N/N=C/c1ccccc1O)C(=O)Nc1ccccn1 | -0.6% | -4.3% | 10µM* | 4.4 | 1.41µM*
COc1cccc2sc(NNC(=O)C3COc4ccccc4O3)nc12 (stereo not given) | 0.1% | ? | 9.6% | -6.5 | 3.55µM*
CCOC(=O)C1CCN(c2ccccc2CN2CCN(c3ccccc3OCC)CC2)CC1 | 0.2% | 16.4µM* | 0.1% | -14.1 | 1.2%
COc1ccc(C(=O)Nc2ccccc2C(=O)NCc2cccnc2)cc1OC | 0.3% | ? | . | -6.6 | .
CC(C)(C)c1ccc(C(=O)/C=C2\NC(=O)CS2)cc1 | -0.9% | ? | 10µM* | -12.4 | 3.16µM*
CN(C)c1ccc(/C=N/NC2=NS(=O)(=O)c3ccccc32)cc1 | 0.2% | 20.1% | 5.62µM* | -5.1 | 3.98µM*
Cc1cccc(NC(=S)Nc2cccc(C(F)(F)F)c2)n1 | -1.6% | ? | ? | 7.1 | 1µM*
COc1ccc(/C=N/NC(=O)CSc2nnc(C)n2-c2ccccc2)c(OC)c1OC | -0.7% | ? | 0.3% | 1.3 | 43.4%
CCN(CC)CCCCn1c(-c2ccccc2)nc2c(NCc3ccccc3)nc(C)nc21 | . | . | 4.9% | . | -18.7%
COC(=O)c1sccc1NC(=S)Nc1cc(OC)ccc1OC | 0.0% | -7.8% | ? | 0.9 | 11.2µM*
COc1cc(NCc2ccc3nc(N)nc(N)c3c2C)cc(OC)c1OC | . | . | -9.1% | . | -17.2%
CCOC(=O)Cc1csc(NC(=O)c2ccc(Br)s2)n1 | 0.1% | 8.2% | -3.9% | 12.6 | 2.4%
Cc1ccc(C)c(S(=O)(=O)N2CCN(C(=O)c3ccc(-n4cncn4)c([N+](=O)[O-])c3)CC2)c1 | 0.4% | -3.4% | . | -7.6 | .
CC(=O)c1cccc(NC(=O)c2c(-c3c(F)cccc3Cl)noc2C)c1 | -0.1% | 3.1% | . | -5.7 | .
